This is a sample that favours compounds with a hit; in the whole collection about 2.2% have one here.
FUS yeast rescue: FUS proteinopathy suppression in yeast | S. cerevisiae FUS-expressing, growth rescue, OD600, 24 h | Potency, µM (top dose mostly 76.6 µM), usual class: activators | hit rate 0.24% among 390,000 | AID 1347120;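 also: plate controls were DMSO vehicle for no effect and reference control for full effect; nearly all actives have a fitted effect of over 55% in size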
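Toxicity suppression screen in FUS-yeast. Cells induced with 2% galactose, starting OD 0.005, treated 24hr at 30C with compounds at multiple final concentrations; growth by OD600.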
Abeta rescue: compounds reversing amyloid beta toxicity in yeast; hit rate 0.063% among 410,000; yeast expressing A-beta42, growth rescue, OD600, 48 h; response scale: 0% DMSO, 100% iron-clioquinol control; AID 1347071; Potency, µM (top dose mostly 46.1 µM), usual class: activators; also: nearly all actives have a fitted effect of over 55% in size
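Growth rescue measured by 600 nm absorbance after 48 h yeast culture at 30 C with compound. Values normalized between DMSO and an equimolar ferric chloride plus clioquinol control.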
TDP43 rescue: inhibitors of TDP-43 toxicity in yeast | TDP-43 expressing yeast growth rescue, BacTiter-Glo, 24 h | Potency, µM (highest dose often 46.1 µM), for the others: at the highest dose growth rescue (activation), actives largely listed as activators | hit rate 1.8% among 410,000 | AID 652104; also: % of control where 0% means no effect; nearly all actives have a fitted effect of over 50% in size
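Yeast cells expressing TDP-43 under galactose induction are exposed to compounds for 24 hr at 30 deg C. BacTiter-Glo luminescence measures growth, so protective compounds score as activators.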
aSyn yeast inh: inhibitors of alpha-synuclein toxicity in yeast; Yeast expressing alpha-synuclein, growth rescue, BacTiter-Glo, 24 h; Potency, µM (series often up to 46.1 µM), inactives show at the top dose growth rescue (activation), usual class: activators; hit rate 0.14% among 370,000; also: % of control where 0% means no effect; nearly all actives have a fitted effect of over 65% in size
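Galactose-induced alpha-syn yeast (OD600=0.02, raffinose-pregrown) + pinned cpd, 24 hr, 30 deg C; growth by BacTiter-Glo luminescence. Growth restoration scores as activation.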
Mito fusion yeast: inhibitors of mitochondrial division or activators of mitochondrial fusion; S. cerevisiae fusion-defective mutant growth rescue, CellTiterGlo 48 h; Potency, µM (titrated, usually from 46.1 µM), inactives show at the top dose growth rescue (activation), actives largely listed as activators; hit rate 0.23% among 320,000; AID 485298; also: % of control where 0% means no effect; nearly all actives have a fitted effect of over 45% in size
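Temperature-sensitive fusion-defective S. cerevisiae (e.g. fzo1-1, mgm1-5) were grown with compound in YPEG medium (3% ethanol, 3% glycerol) for 48 hours at 37C. Growth rescue was measured as viability by CellTiterGlo luminescence after 10 minutes at ambient.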
Active calls of the source: *; i = inactive; ? = inconclusive; · = not tested or not shown; [ ] = another dose, or the depositor's remark. Calls follow the shape of the dose curve; as a rule, active = well fitted curve in the direction sought with a large enough effect; inconclusive = small, poorly fitted or top-dose-only effect, or another doubt; inactive = no such curve, though single readings can be large; an effect the other way counts as inactive or inconclusive. Potency is read from the fitted curve at half-maximal effect.

SMILES	FUS yeast rescue	Abeta rescue	TDP43 rescue	aSyn yeast inh	Mito fusion yeast
CCN(CC)C(=O)CC[C@@H]1CC[C@]2(CCCN(C(=O)c3ccco3)C2)O1	i	·	·	·	·
COc1c(C)cc(Br)cc1C(=O)Nc1cccc(-c2nc3ncccc3o2)c1	i	i	13µM*	1%	19%
Cc1cc(C)nc(-n2nc(C)c3c2NC(=O)CC3c2cc(F)ccc2F)n1 (stereo not given)	i	i	11%[9.22 µM]	·	·
COCCn1c(/C=C/c2ccccc2)nc2ccccc21	i	i	0%	5%	-7%
CC1=C(C#N)C(=O)NC(=O)/C1=C\c1ccc(-c2ccc(C)cc2[N+](=O)[O-])o1	i	i	32µM*	5%	1%
Cc1cc(C)cc(N2C(=O)CSC23C(=O)N(CC(=O)Nc2ccc(F)cc2F)c2ccccc23)c1 (stereo not given)	i	i	26%	0%	·
Cc1ccc(N(C)C(=O)c2noc3c2CCCCC3)cc1C	i	i	0%	·	·
CCOc1ccc(NC(=O)C2=C(C)C(=O)OC23CCC(C)CC3)cc1 (stereo not given)	i	?	20µM*	6%	-6%
C=CCN1C[C@@H](COCc2ccccc2)Oc2cccc(F)c2S1(=O)=O	i	·	·	·	·
Brc1ccc(/C=C2\C=Cc3ccccc32)cc1	·	·	·	8%	·
Cc1csc2nc(COC(=O)c3ccc(NC(=O)c4ccccc4Br)cc3)cc(=O)n12	i	i	7%	·	·
O=C(c1cc(-c2ccccc2Cl)nc2ccccc12)N1CCN(c2ccccc2O)CC1	i	i	20µM*	-18%	?
Clc1ccc(Cl)c2sc(N3CCOCC3)nc12	i	i	28%	3%	·
N/C(=N\OC(=O)c1ccc(Cl)c([N+](=O)[O-])c1)c1ccccc1	i	i	13µM*	5%	-2%
Cc1nc2c(Br)c(C)nn2c2c1CCC2	i	i	11µM*	0%	0%
CCc1ccccc1NC(=O)C1CCN(S(=O)(=O)c2cn(C)cn2)CC1	i	i	16%	·	·
COc1ccc(/C=C/c2nc3ccccc3n2Cc2ccccc2OC)cc1	i	i	?	-12%	?
Cc1cc(C)c(OCC(=O)OC(C)C(=O)N2CCc3ccccc32)c(C)c1 (stereo not given)	i	i	22µM*	-19%	11%
Cc1cccc(C(=O)N2CCC(=O)N(C(COCc3ccc(Cl)cc3)Cc3ccccc3)CC2)c1 (stereo not given)	?	i	35µM*	?	?
CCCCC(=O)NNC(=S)NC(=O)c1ccc(C)cc1	i	i	-75%	3.5µM*	-21%
COc1ccc(NCc2ccc([N+](=O)[O-])s2)c(OC)c1	·	i	10µM*	17%	7%
CCC(C(=O)Nc1cc(-c2cn3cccnc3n2)ccc1C)c1ccccc1 (stereo not given)	i	i	-14%	·	·
CCN(CC)C(=S)SCC(=O)Nc1ccc(F)cc1	i	i	14µM*	8%	5%
Cn1nc(C(C)(C)C)cc1C(=O)N1CCCCC1c1cc(C(=O)Nc2cccc3c2CCCC3)no1 (stereo not given)	32µM*	i	7%	8%	·
CC(C)Oc1ccc(C2CC(=O)N(c3cccc(Br)c3)C2=O)cc1 (stereo not given)	i	i	20µM*	9%	-8%
SMILES	FUS yeast rescue	Abeta rescue	TDP43 rescue	aSyn yeast inh	Mito fusion yeast
CCC(C)Sc1ccc([C@@H]2[C@@H]3C(=O)N(C)C(=O)[C@@H]3[C@]3(C(=O)OC)CCCCN23)cc1OC (stereo not given in full)	i	i	?	16%	12%
Fc1ccc2[nH]c3c(Cl)ncnc3c2c1	i	i	?	10%	-19%
Cc1nc2c(-c3ccccc3)c(C)nn2c(C)c1CCC(=O)Nc1ccccc1F	i	i	0%	·	·
O=C(O)c1[nH]c2ccccc2c1NS(=O)(=O)c1ccc(F)cc1	i	i	9%	1%	35µM*
CCC(C)(C)C(=O)O[C@H]1C[C@@H](C)C=C2C=C[C@H](C)[C@H](CC[C@@H]3C[C@@H](O)CC(=O)O3)[C@H]21	i	i	14µM*	16%	-10%
O=C(c1cccn1-c1nnc(N2CCCC2)s1)N1CCN(c2ccc(Cl)cc2)CC1	i	i	-26%	·	·
COc1ccccc1C1CCN(C(=O)c2cccc([N+](=O)[O-])c2)CC1	i	i	16µM*	1%	6%
CCOC(=O)c1ccc2[nH]c3c(c2c1)CCCC3	i	i	25µM*	-2%	2%
O=[N+]([O-])c1ccc(CNc2ccc(Cl)cc2)s1	i	?	?	-9%	-4%
Nc1ncnc(Oc2cccc(C(F)(F)F)c2)c1[N+](=O)[O-]	i	i	13µM*	-3%	1%
COc1ccc(Cl)cc1NC(=S)NCCSc1ccc(C)cc1	·	i	22µM*	-6%	5%
COc1ccc(-c2cc(OC(=O)c3ccccc3Cl)c3c(C)oc(C)c3c(=O)c2)cc1OC	?	i	5%	·	·
COc1cccc(NC(=O)c2sc(-n3nc(C)c(Cc4ccccc4Cl)c3C)nc2C)c1	i	i	-5%	·	·
O=C(CSc1ccc(-c2cccs2)nn1)N1CCCCC1	·	i	22µM*	1%	-5%
COc1cc(/C=C(/C#N)C(=O)c2c(C)[nH]c3ccccc23)ccc1OCC#N	i	i	5%	-12%	-4%
O=C(CCSc1ccc(Cl)cc1)c1ccco1	i	i	?	-10%	5%
Cc1onc(-c2c(Cl)cccc2Cl)c1C(O)c1ccc(F)cc1 (stereo not given)	i	i	?	?	16%
CCOC(=O)N1CCN(C(=O)c2nn(C)c3c2CSc2ccccc2-3)CC1	i	i	35µM*	2%	3%
Cc1ccc(NC(=O)CSc2nnc(-c3ccco3)c(-c3ccco3)n2)cc1	?	i	-3%	8%	2%
COc1ccc(CN(CC2CCC(C(=O)O)CC2)C(=S)Nc2ccccc2C)cc1 (stereo not given)	i	i	-10%[0.397 µM]	2%	-5%
FC(F)(F)c1ccc(Cn2ccc3ccc(-c4ccc5ccn(Cc6ccccc6)c5c4)cc32)cc1	i	·	·	·	·
CCc1nc2ccc(C(=O)Nc3cccc(NS(C)(=O)=O)c3)cn2c1N(C)CCCc1ccccc1	i	i	0%	-1%	·

Assay outcomes as filed in PubChem BioAssay.
